NALP1 inh: NALP1 inflammasome inhibitors in reconstituted yeast, colorimetric, S. cerevisiae, triplicate retest; S. cerevisiae NALP1/ASC/caspase-1 growth, X-gal OD620, 72 h; inhibition, % at 10 µM; hit rate 0.61% among 280,000; in the data active = inhibition mostly above about 24%, no sharp cut-off; inactive = mostly below about 32%
tim10-1 inh: growth inhibitors of tim10-1 mutant yeast, primary screen, luminescence, uHTS; hit rate 2.2% among 330,000; inhibition, % at 20 µM; AID 463190, 2010; S. cerevisiae tim10-1 ts strain growth, BacTiter-Glo, 24 h;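 active = inhibition of at least 40%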;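 note: mutant grown at 25 °C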
PfHsp90 set2: growth inhibition of PfHsp90-expressing yeast, primary screen, antimalarial PfHsp90 inhibitor project, S. cerevisiae, BacTiter-Glo luminescence, single point, set 2; inhibition, % at 9.4 µM; AID 504621, 2011; hit rate 0.32% among 310,000; BacTiter-Glo ATP, 48 h; yeast lacking PDR1 and PDR3 efflux regulators;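 active = every replicate shows inhibition above about 80%, whatever the replicate mean, limit read from the data; inconclusive = mean inhibition reaches the set limit but some replicate falls short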
tim23-1 inh: growth inhibitors of tim23-1 mutant yeast, primary screen, luminescence, uHTS; S. cerevisiae tim23-1 growth, BacTiter-Glo luminescence, 24 h; inhibition, % at 20 µM; hit rate 1.3% among 330,000; AID 463212, 2010;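 active = growth inhibition of the mutant yeast at or above 50%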;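 note: temperature-sensitive mutant grown at 25 °C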
SKKanGAS inh: S. pyogenes SKKanGAS growth inhibitors in kanamycin, primary screen, streptokinase expression inhibitor project, SKKanGAS strain, BacTiter-Glo luminescence. hit rate 1.3% among 300,000. AID 1662, 2009. inhibition, % at 7.5 µM. 6 h;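 active = mean replicate score, as percent of positive control median, at least 50; inconclusive = mean below 50 but one replicate at or above 50; inactive = mean and every replicate below 50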;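 note: strain carries kanamycin resistance gene driven by streptokinase promoter and grows in 40 µg/ml kanamycin; loss of luminescence reflects streptokinase promoter inhibition or plain growth inhibition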
TIM10 inh: growth inhibitors of isogenic TIM10 control yeast, primary screen, counter-screen for tim10-1 yeast inhibitor project, luminescence, uHTS. S. cerevisiae TIM10 strain growth, BacTiter-Glo luminescence, 24 h. inhibition, % at 10 µM. hit rate 1.4% among 330,000;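 active = inhibition of 40% or more at the single tested concentration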;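 note: wild-type TIM10 isogenic control strain grown at permissive 25 °C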
tim10-1 confirm: growth inhibitors of tim10-1 mutant yeast, confirmation, single concentration, luminescence, S. cerevisiae | hit rate 56% among 7,400 | S. cerevisiae tim10-1 ts strain growth, BacTiter-Glo, 24 h | shares compounds with tim10-1 inh | inhibition, % at 20 µM;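 active = inhibition of yeast growth at or above a set limit in either of two repeat tests at 20 µM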;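 note: tim10-1 mutant grown at permissive 25 °C to find synthetic lethal compounds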
tim10 confirm: growth inhibitors of wild-type TIM10 yeast, confirmation, counter-screen for tim10-1 synthetic lethality project, single concentration, luminescence, S. cerevisiae; hit rate 63% among 4,600; S. cerevisiae tim10 strain growth, BacTiter-Glo luminescence, 24 h; inhibition, % at 10 µM; AID 463215, 2010; shares compounds with TIM10 inh;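 active = inhibition of yeast growth at or above a set limit in either of two replicates at 10 µM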; note: this counterscreen used the strain with wild-type TIM10
tim23-1 conf: tim23-1 mutant yeast growth inhibitors, confirmation, luminescence, single concentration; shares compounds with tim23-1 inh; S. cerevisiae tim23-1 growth, BacTiter-Glo luminescence, 24 h; inhibition, % at 20 µM; hit rate 83% among 4,400; AID 463218, 2010;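 active = inhibition above about 39% in either of two replicate wells at 20 µM, limit read from the data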;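 note: temperature-sensitive tim23-1 mutant grown at 25 °C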
A number is an active result; – = inactive; ? = inconclusive; · = no result shown; + = active, no number. Rows were chosen to be rich in hits. Some 4.8% of all compounds tested hit in one or more screens of this group.

SMILES	NALP1 inh	tim10-1 inh	PfHsp90 set2	tim23-1 inh	SKKanGAS inh	TIM10 inh	tim10 confirm	tim23-1 conf	others
Cc1onc(-c2c(Cl)cccc2Cl)c1C(=O)Nc1ccc2c(C(F)(F)F)cc(=O)oc2c1	–	–	–	–	–	–	·	·
CC(C)CN1CCN(Cc2ccc(F)cc2Cl)CC1CCO (stereo not drawn)	·	–	–	–	–	–	·	·
Cc1cc(OCC(=O)NC(Cc2ccc(Cl)cc2)C(=O)O)c2c3c(c(=O)oc2c1)CCC3 (stereo not drawn)	–	–	–	–	–	–	·	·
COC(=O)C12CCc3c(ccc4cc(OC)ccc34)C1=CC(=O)C2 (stereo not drawn)	·	·	–	·	·	·	·	·
CCCCC(=O)N/N=C/c1c(O)n(CC)c(=S)[nH]c1=O	–	–	–	–	–	–	·	·
CCCCn1c(O)c(C(C)=NCCc2c[nH]c3ccccc23)c(=O)[nH]c1=O	–	–	–	–	–	–	·	·
C=CCN1C(=O)/C(=C/c2ccc(Br)s2)C(=O)NC1=S	–	–	?	56	–	–	·	72
CN(C)C(=O)O/N=C(\N)COc1ccc(C(C)(C)C)cc1	–	–	–	59	–	73	81	54
Cc1cc(C=C2C(=O)NC(=S)NC2=O)c(C)n1C1CCCC1	–	–	–	55	–	46	45	55
c1ccc(Nc2ccc(Nc3ccccc3)cc2)cc1	·	–	–	–	·	–	·	·
CN(C)S(=O)(=O)c1cc(NC(=O)COC(=O)Cc2ccccc2)ccc1Cl	–	–	–	–	–	–	·	·
N#CC1(c2ccccc2)CCN(C2CC(=O)N(c3cccc(F)c3)C2=O)CC1 (stereo not drawn)	–	–	–	–	–	–	·	·
Cc1ccc(C[n+]2c(-c3ccc(C)cc3)cc(-c3ccc(C)cc3)cc2-c2ccc(C)cc2)cc1	·	50	?	56	106	58	50	60	tim10-1 confirm=43
COC(=O)C(O)(c1ccc(N=Cc2ccccc2O)c(C)c1)C(F)(F)F (stereo not drawn)	–	–	–	–	–	–	·	·
CC1CCOC(=O)C=CC=CC(=O)OC2CC3OC4C5OC5(C)C(O)CC4(COC(=O)C1O)C2(C)C31CO1 (stereo not drawn)	·	·	–	·	·	·	·	·
CCn1c(O)c(C=Nc2cc(Cl)ccc2Cl)c(=O)n(CC)c1=O	–	–	–	–	–	–	·	·
Clc1ccc(C(c2ccc(Cl)cc2)n2cc[n+](CC(OCc3ccc(Cl)cc3Cl)c3ccc(Cl)cc3Cl)c2)cc1 (stereo not drawn)	·	93	107	88	·	85	–	77	tim10-1 confirm=90
CN1C(=O)C(=Cc2ccccc2OCc2ccc(Cl)cc2)C(=O)N(C)C1=O	44	–	–	67	–	–	·	80
CC(=O)C1CCC2C3CCC4CC(O)CCC4(C)C3CCC12C (stereo not drawn)	·	–	–	56	–	–	·	49
CCC(C)(C)n1nnnc1C(c1cccs1)N1CC=C(c2ccc(F)cc2)CC1 (stereo not drawn)	–	–	–	57	–	–	·	52
CC(C)CC12CN3CCN(CC(C3)C1O)C2 (stereo not drawn)	–	–	–	–	–	–	·	·
O=C1C2C3CCC(O3)C2C(=O)N1CCO (stereo not drawn)	–	–	–	–	–	–	·	·
O=c1cccc2n1CC1CC2CN(c2ncnc3c2cnn3-c2ccc(Cl)cc2)C1 (stereo not drawn)	–	–	–	–	–	44	–	·
CC(C)(C)c1ccc(O)c(N=Cc2c(O)ccc3ccccc23)c1	–	–	–	51	87	–	·	54
CC(C)N1CCN(Cc2c[nH]c3ccccc23)CC1CCO (stereo not drawn)	–	–	–	–	–	–	·	·
SMILES	NALP1 inh	tim10-1 inh	PfHsp90 set2	tim23-1 inh	SKKanGAS inh	TIM10 inh	tim10 confirm	tim23-1 conf	others
CC(C)(CN)CC(=O)O	–	–	–	–	–	–	·	·
COc1ccc(NC2=NCC(C)S2)cc1 (stereo not drawn)	–	–	–	–	–	–	·	·
Oc1c(Br)c(Br)c(Br)c(Br)c1Br	·	52	–	66	·	49	44	58	tim10-1 confirm=65
Cc1[nH]c2ccc(OCc3ccccc3)cc2c1CCN	–	–	–	–	–	–	·	·
COc1cc([N+](=O)[O-])c2nc(C)ccc2c1[N+](=O)[O-]	·	·	–	·	·	·	·	·
COc1cccc(C2CC3C(=O)C=CC2N3Cc2ccccc2)c1 (stereo not drawn)	69	–	–	55	–	–	·	47
Cn1c(O)c(C(=NCCc2c[nH]c3ccccc23)c2ccccc2)c(=O)n(C)c1=O	–	–	–	–	–	–	·	·
CCOC(=O)c1ccc(N2C(=O)CC(N3CCC(C#N)(c4ccccc4)CC3)C2=O)cc1 (stereo not drawn)	–	–	–	–	–	42	33	·
CC1(C)C[C@H]2C=C(C=O)[C@]3(C=O)C[C@]3(C)[C@H]2C1	108	–	·	–	–	50	61	·
Nc1c2c(nc3sc4c(c13)CCCC4)CCCC2	–	–	–	–	–	48	38	·
Oc1ccc2c3c1O[C@H]1c4[nH]c5ccccc5c4C[C@@]4(O)[C@@H](C2)N(CC2CC2)CC[C@]314	·	–	–	–	·	–	·	·
CCc1ccc(-c2nn(Cc3ccccc3)cc2C=O)cc1	–	–	–	54	–	–	·	58
Cn1cnc(CCN)c1	·	–	–	–	–	40	–	·
C=C(C)C(Cc1c(OC)ccc(C(=O)/C=C/c2ccc(O)cc2)c1O)OO (stereo not drawn)	·	44	·	75	·	46	69	76	tim10-1 confirm=65
CCC(=NCc1ccco1)c1c(O)n(C2CCCCC2)c(=O)[nH]c1=O	–	–	–	–	–	40	–	·
CCCCCCCCn1sccc1=O	·	–	+	65	·	54	58	–
O=C1C(=O)c2ccccc2-c2ccccc21	–	85	?	77	86	92	98	77	tim10-1 confirm=85
O=c1c2ccccc2nc(/C=C/c2ccccc2F)n1-c1ccccc1O	–	–	–	54	–	–	·	48
Cc1ccc(S(=O)(=O)Oc2ccccc2C=C2C(=O)N(C)C(=O)N(C)C2=O)cc1	–	–	–	73	–	–	·	75
Cc1ccc(/C=C2\C(=O)NC(=O)N(Cc3ccccc3Cl)C2=O)o1	–	–	–	–	–	–	·	·
O=c1[nH]c(O)c(/C=C2/C=CC(c3cc(Cl)ccc3Cl)=N2)c(=O)[nH]1	·	–	–	54	–	52	52	59
